# Measurements: PubChem BioAssay (NCI)
# About 83,000 compounds went through this panel and 20% of them were active in at least one assay; those are over-represented in the sample as a whole.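 Step 1: grow cells in 96-well plates. Step 2: add test compound at a single concentration. Step 3: incubate 48 h. Step 4: record percent growth.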 Unmarked numbers belong to inactive results. Activity calls are given as the source filed them. Rule for the calls: active = growth percent below 10; inactive = the rest.
# Tests used:
# Experiment in all cases: NCI-60 one-dose screen, 48 h (100 = growth as untreated, 0 = no growth, -100 = all killed)
# Details in all cases: 10 µM unless noted
# HCT-15 colon = tested on: HCT-15 colon
# HT29 colon = tested on: HT29 colon
# SNB-75 CNS = tested on: SNB-75 CNS
# SNB-19 CNS = tested on: SNB-19 CNS
# U251 CNS = tested on: U251 CNS
# PC-3 prostate = tested on: PC-3 prostate
# SK-MEL-5 melanoma = tested on: SK-MEL-5 melanoma
# UACC-62 melanoma = tested on: UACC-62 melanoma
# LOX IMVI melanoma = tested on: LOX IMVI melanoma
# SK-MEL-28 melanoma = tested on: SK-MEL-28 melanoma
# SN12C renal = tested on: SN12C renal
# UO-31 renal = tested on: UO-31 renal
# TK-10 renal = tested on: TK-10 renal
# ACHN renal = tested on: ACHN renal
# CAKI-1 renal = tested on: CAKI-1 renal
# A498 renal = tested on: A498 renal
# CCRF-CEM leukemia = tested on: CCRF-CEM leukemia
# MOLT-4 leukemia = tested on: MOLT-4 leukemia
# SK-MEL-2 melanoma = tested on: SK-MEL-2 melanoma
# EKVX NSCLC = tested on: EKVX NSCLC
SMILES,growth (HCT-15 colon),growth (HT29 colon),growth (SNB-75 CNS),growth (SNB-19 CNS),growth (U251 CNS),growth (PC-3 prostate),growth (SK-MEL-5 melanoma),growth (UACC-62 melanoma),growth (LOX IMVI melanoma),growth (SK-MEL-28 melanoma),growth (SN12C renal),growth (UO-31 renal),growth (TK-10 renal),growth (ACHN renal),growth (CAKI-1 renal),growth (A498 renal),growth (CCRF-CEM leukemia),growth (MOLT-4 leukemia),growth (SK-MEL-2 melanoma),growth (EKVX NSCLC)
Cc1cc(Cl)c2c(N(C)C)cccc2n1,94.1%,78%,93.6%,105%,105%,119%,101%,105%,84.1%,113%,102%,91.1%,125%,112%,99.9%,92.1%,89.8%,97.6%,–,–
COc1ccc(/C(=C\c2ccc3c(c2)OCO3)C(=O)Nc2nc3ccccc3s2)cc1OC,90.1%,90.3%,94.3%,101%,97.9%,92.1%,101%,97.8%,102%,106%,102%,-6.51% (active),96.6%,97.7%,79%,78.8%,–,74.4%,92.6%,–
CC(C)(C)CC(C)(C)c1ccc(OCCOCC[N+](C)(C)CC(=O)[O-])cc1,105%,103%,99.2%,111%,98.4%,104%,106%,104%,107%,114%,103%,98.5%,109%,111%,–,104%,–,94.2%,117%,–
COc1ccc(/C=C(\C#N)c2cc3ccccc3n2C(C)=O)cc1,41%,68.8%,74%,87.2%,87.1%,84.6%,92.2%,74.1%,–,87.2%,91%,88.1%,126%,102%,69.1%,78.3%,75.6%,70%,83.3%,78%
COCCNC1=C(Cl)C(=O)c2ccccc2C1=O,90.3%,101%,74.5%,102%,91.3%,117%,-6.75% (active),90.9%,–,109%,95.2%,115%,138%,104%,116%,81.3%,99.7%,–,103%,108%
Cc1ccsc1-c1ccc2c(c1)COC2(CCCN(C)C)c1ccc(F)cc1 (stereo not drawn),29%,17%,34.9%,67.9%,21%,45.6%,0.45% (active),44.9%,–,42.5%,56.7%,39.3%,73.7%,62.1%,38.4%,86.3%,39%,27.3%,85.4%,65.6%
C=C1CC[C@@H](C(=O)OC)Cc2nc(C)ccc21,102%,104%,100%,97.1%,103%,98.4%,101%,96.9%,–,107%,96.4%,93.6%,101%,103%,90.9%,106%,102%,101%,103%,99.8%
C=C(C)[C@@H]1CC[C@]2(C)[C@H](CC=C3[C@@H]4CC(C)(C)CC[C@]4(C=O)CC[C@]32C)[C@@]1(C)CCCN,42.1%,7.12% (active),87.8%,89.1%,69.6%,47.5%,83%,87.8%,–,89.4%,66.7%,44.6%,81.4%,88.4%,61.1%,97%,52.9%,–,109%,94.5%
O=[N+]([O-])c1ccc(/C=N\Nc2ccccc2)cc1,65.5%,96.8%,81.8%,104%,72%,69%,98.1%,3.85% (active),–,97.5%,87.3%,65.5%,111%,72.6%,72.8%,75.3%,–,–,49.5%,76.6%
C(=C\c1c[nH]c2ccccc12)/c1ccc2ccccc2n1,53.9%,33.4%,81.1%,84.4%,59.7%,59.3%,96%,86.8%,–,107%,51.4%,23.6%,114%,89.9%,60.7%,120%,14.9%,–,86.5%,70.8%
CN1CCN(c2nc(-c3csc(-c4cccs4)n3)cc3ccccc23)CC1,7.33% (active),-27.3% (active),54.5%,66.1%,28.8%,39.8%,43.7%,33.6%,–,68.9%,71%,59.8%,79%,31.4%,39.6%,10.5%,30.7%,9.46% (active),39.7%,68.3%
N#C/C(=C\c1ccc(-c2ccccc2)o1)c1nc(-c2ccco2)cs1,47.6%,99.8%,91.9%,94.1%,98.3%,77.8%,73.5%,77.9%,–,105%,92.3%,55.2%,55.8%,93.4%,85.2%,125%,95.9%,98.7%,106%,37.3%
O=[N+]([O-])c1cc(S(=O)(=O)c2ccc(F)c([N+](=O)[O-])c2)ccc1F,36.5%,97%,97.2%,106%,62.8%,107%,106%,105%,–,110%,108%,86.1%,119%,97.1%,109%,107%,46.2%,23.2%,112%,117%
O=C1CN(c2ccccc2)C(=O)C1C(=O)Nc1ccc(Cl)c(Cl)c1 (stereo not drawn),27.9% [100 µM],3.98% [100 µM] (active),6.38% [100 µM] (active),3.37% [100 µM] (active),-7.08% [100 µM] (active),27.1% [100 µM],-6.23% [100 µM] (active),-3.41% [100 µM] (active),–,33.4% [100 µM],17.6% [100 µM],5.84% [100 µM] (active),26.4% [100 µM],2.16% [100 µM] (active),-2.42% [100 µM] (active),11.3% [100 µM],35.9% [100 µM],6.47% [100 µM] (active),18.1% [100 µM],47.4% [100 µM]
Cc1ccccc1-c1nc(C(Cl)Cl)nc2cc(-c3ccccc3)nn12,36.1%,13.7%,8.7% (active),69.8%,47.2%,62%,86.4%,74.4%,–,97.3%,81.4%,57.2%,65.1%,41.1%,44.8%,85.4%,102%,83.9%,101%,57.8%
CC(=O)c1c(C)[nH]c(-c2nc3ccc(N4CCN(C)CC4)cc3[nH]2)c1-c1ccc2c(c1)OCCO2,8.46% (active),14.2%,1.99% (active),51.3%,57.2%,45.8%,26.1%,20.9%,–,50.8%,58.5%,9.19% (active),1.44% (active),29.3%,13.3%,45.5%,50.3%,58.3%,76.4%,45.2%
CCN1CCN(C(=O)[C@]23CCC(C)(C)C[C@@H]2C2=CC[C@@H]4[C@@]5(C)C/C(=C/c6cccnc6)C(=O)C(C)(C)[C@@H]5CC[C@@]4(C)[C@]2(C)CC3)CC1,13.7%,10.6%,45.3%,48.3%,-88.1% (active),17.2%,-91% (active),26.6%,–,41.7%,29.5%,33.3%,52.4%,33.4%,31.5%,45.1%,33.4%,–,41.9%,25.4%
